Source: PubChem
NADH coupling – inhibition of NAD/NADH coupling enzymes, library profiling; coupled PK/LDH NADH assays, four targets; IC50, µM (highest dose often 10 µM), for inactives: top-dose inhibition; 65,000 compounds, 0.02% hits; AID 774;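 active = single-dose screening hits from any of four coupled enzyme assays that gave an IC50 when retested across doses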;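 also: the DPM-DC format reads NADH fluorescence rather than 340 nm absorbance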
Fluor 339 460 – intrinsic fluorescence of library compounds, ex339/em460 – biochemical, MLSMR library, data from DPM-DC assay, artefact control, profiling panel; compound autofluorescence, ex339/em460 nm, NADH buffer; hits give high values; 1 = no-compound wells, NADH background; fluorescence fold increase at 10 µM; 65,000 compounds, 5.5% hits; AID 709;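 active = at 10 µM, mean starting fluorescence two-fold or more over control wells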;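 also: signal is the first read of a kinetic run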
M1 agonist – agonists of M1 muscarinic receptor. CHO-M1 cells, Fluo-4 calcium fluorescence, agonist mode; hits give high values. B-score at 10 µM. 64,000 compounds, 3% hits. AID 626;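 active = fluorescence rise, raw or as B-score row- and column-corrected plate score, outside the 99.7% band of its plate's samples, either direction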
Abs 340nm – absorbance at 340 nm; compound absorbance at 340 nm, fold over control; fold change at 10 µM; 65,000 tested, under 10 active; AID 708;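 active = at 10 µM dose, initial 340 nm absorbance at least 2 fold that of control wells; inactive = change under 2 fold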;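 also: initial absorbance extrapolated from kinetic A340 decline of NADH oxidation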
M1 antag – blocks the rat M1 muscarinic receptor response to acetylcholine. B-score at 10 µM. AID 628. P08482. 64,000 compounds, 3.4% hits. CHO-M1 cells, Fluo-4 calcium, ACh EC80 antagonist mode; hits give low values;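 active = calcium fluorescence response, raw or row-and-column corrected B-score, differing from the plate sample mean either way at a set confidence level, mostly lower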
Target sequence (P08482 whole entry, looked up): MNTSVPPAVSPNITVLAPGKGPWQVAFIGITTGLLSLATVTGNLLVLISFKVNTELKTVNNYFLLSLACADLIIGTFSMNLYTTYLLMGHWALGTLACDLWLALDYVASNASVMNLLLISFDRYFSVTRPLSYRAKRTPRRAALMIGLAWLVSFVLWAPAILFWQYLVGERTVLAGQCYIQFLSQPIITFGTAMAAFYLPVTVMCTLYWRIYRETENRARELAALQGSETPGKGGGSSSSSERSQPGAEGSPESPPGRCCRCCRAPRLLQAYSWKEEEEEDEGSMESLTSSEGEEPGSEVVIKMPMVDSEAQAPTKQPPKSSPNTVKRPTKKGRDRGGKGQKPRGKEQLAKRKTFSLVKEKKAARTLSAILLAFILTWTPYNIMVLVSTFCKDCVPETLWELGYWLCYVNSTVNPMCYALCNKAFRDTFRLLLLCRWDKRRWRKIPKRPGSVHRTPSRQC
mHtt clearance – mutant huntingtin protein clearance; HeLa Exon1htt(103Q)mCFP, aggregate imaging; zero = plate's median compound well; AID 853; inhibition, % at 1.5 µM; 47,000 compounds, 0.42% hits;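 active = inhibition of aggregate fluorescence above about 70%, also judged a hit by eye on the cell image, limit read from the data, passing the limit was not always enough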;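 also: cells exposed to compound for three days before fixation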
An asterisk follows results filed as active; / = no result shown. Hits are enriched below; roughly 9.3% of the tested compounds scored in any of these assays.

SMILES | NADH coupling | Fluor 339 460 | M1 agonist | Abs 340nm | M1 antag | mHtt clearance
COC(=O)c1ccc2c(c1)N(Cc1nc(-c3cccc(Cl)c3)oc1C)C(=O)C1CCCN21 (configuration not stated) | 2.0% | 2.04* | -0.421 | 1.01 | 0.339 | /
CCn1cc([N+](=O)[O-])c(C(=O)N2N=C3/C(=C/c4cccs4)CCCC3C2c2cccs2)n1 (configuration not stated) | / | / | / | / | / | -10.4
O=C(CCN1CCN(CCO)CC1)Nc1ccc(OCc2ccccc2)cc1 | 2.0% | 1.07 | -0.251 | 1 | -0.224 | /
CCCCCn1c(CCCNC(=O)CC)nc2ccccc21 | 2.0% | 1.1 | -0.00788 | 1.03 | 1.04 | /
CC(=O)C1C(c2ccc(OC(F)F)cc2)NC(=O)NC1(O)C(F)(F)F (configuration not stated) | 0.0% | 1.06 | -0.0683 | 1 | 0.314 | /
Cc1ccccc1NCC(=O)N/N=C/C(Br)=C/c1ccccc1 | / | / | / | / | / | -94.0
O=C(Cc1ccccc1)Nc1cccc(-c2nc3ncccc3o2)c1 | 0.0% | 1.27 | -0.351 | 1.06 | -0.178 | 20.0
CN(c1ccccc1)S(=O)(=O)c1ccc(C(=O)OCC(=O)N2CCOCC2)cc1 | 1.0% | 1.05 | -0.00322 | 1 | -0.0778 | /
COc1ccc(/C(O)=C2/C(=O)C(=O)N(CCCN(C)C)C2c2ccco2)cc1Cl (configuration not stated) | 1.0% | 1.02 | 35.2* | 1 | -0.727 | /
COc1ccc(-c2nc(C#N)c(NCCCN3CCOCC3)o2)cc1 | 2.0% | 2.11* | -0.992 | 1.12 | -0.894 | /
CC1CCc2sc3ncn4nc(C(=O)NCc5ccco5)nc4c3c2C1 (configuration not stated) | 12.0% | 2.02* | / | 1.02 | / | /
c1ccc(-c2noc(-c3cccc4ccccc34)n2)nc1 | 7.0% | 3.34* | -0.471 | 1.02 | 0.487 | 20.4
N#CCCCCN1c2cccc3cccc(c23)S1(=O)=O | 5.0% | 3.74* | -0.515 | 1.03 | 0.268 | /
CCOc1ccc(-c2cc(NC(=O)Cn3ncc4c3-c3ccccc3OC4)on2)cc1OCC | 4.0% | 1.08 | 0.209 | 1.02 | 0.995 | /
Nc1cccc(-c2nc3ccccc3[nH]2)c1 | 2.0% | 2.16* | -0.0795 | 0.99 | 0.961 | /
CCOC(=O)c1oc2cc(OCC(N)=O)ccc2c(=O)c1-c1ccc(OC)c(OC)c1 | 3.0% | 1.02 | 0.31 | 1.02 | 0.661 | /
CCCCn1c(=NC(C)=O)c(C#N)cc2c(=O)n3cccc(C)c3nc21 | 8.0% | 3.88* | 21.2* | 1.07 | 0.0486 | /
CCN(CC)CCCN1C(=O)c2oc3ccccc3c(=O)c2C1c1cccnc1 (configuration not stated) | 2.0% | 1.29 | 0.0867 | 1.06 | 0.46 | /
C=CCNC(=O)CC(C)C(CCCCC)C(=O)O (configuration not stated) | 6.0% | 1.07 | -0.796 | 1 | 0.0124 | 2.8
CC(C)c1nc(N2CCN(C(=O)c3ccccc3)CC2)c(C#N)c2c1COC(C)(C)C2 | 1.0% | 2.13* | -0.00555 | 1.07 | -0.033 | -18.7
COC(=O)C(CC(C)C)Oc1ccc2c(C)cc(=O)oc2c1 (configuration not stated) | 7.0% | 1.67 | -0.53 | 1.07 | 0.365 | 1.5
CN(C)CCCNc1oc(-c2ccc(Cl)cc2)nc1C#N | 7.0% | 4.8* | -0.459 | 1.04 | -0.348 | 29.5
O=C(NCC1CCCO1)c1coc2nc3ccccc3nc12 (configuration not stated) | 16.0% | 2.54* | -0.13 | 1.13 | 0.232 | 25.4
CN(C)c1nc(SCC#N)nc(N(C)C)n1 | 0.0% | 1.16 | -1.61 | 1.05 | 0.0907 | 72.2*
OC(C#CCN1CCOCC1)(c1ccccc1)C1CC1 (configuration not stated) | 5.0% | 1.06 | -0.28 | 1.01 | -0.539 | /
SMILES | NADH coupling | Fluor 339 460 | M1 agonist | Abs 340nm | M1 antag | mHtt clearance
N#Cc1c(N)sc(=S)c2c1CCN(Cc1ccccc1)C2 | 15.0% | 4.29* | -0.634 | 1.07 | -1.56 | /
CCc1cc(=O)oc2cc(OCC(=O)O)c(Cl)cc12 | 12.0% | 2.36* | -0.632 | 1.14 | -0.0176 | -66.3
CCOC(=O)c1cc2c(=O)n3ccccc3nc2n(CCCOC)c1=NC(C)=O | 3.0% | 2.44* | -0.179 | 1.04 | 0.143 | /
CCCN1c2cccc3cccc(c23)S1(=O)=O | 7.0% | 2.25* | 1.08 | 1.05 | 0.22 | /
COCc1nc2ccccc2n1CCOc1ccccc1OC | 3.0% | 1.06 | -0.176 | 1 | -0.44 | -34.8
CCOC(=O)c1ccc(NC(=O)CSc2nnnn2CCCO)cc1 | 2.0% | 1.09 | 0.0335 | 1.02 | 1.82* | -351.4
Cc1ccccc1N(CC(=O)NCC1CCCO1)C(=O)C1(C)CC(=O)N=C2C=CC=CN21 (configuration not stated) | 6.0% | 3.3* | 0.923 | 0.99 | -0.0219 | 36.4
CCOC(=O)c1cc(-c2ccc3c(c2)OCCO3)nc2c1c(C)nn2CCC#N | 6.0% | 4.9* | 0.496 | 1.05 | 0.0791 | 23.2
O=C(NCCN1CCOCC1)c1ccc2c(c1)N(Cc1ccccc1)CCS2 | 9.0% | 2.03* | -0.718 | 1.04 | -0.615 | /
Cc1cc(=O)oc2c(CN3CCCCC3)c(O)c(Cl)cc12 | 6.0% | 2.39* | 0.379 | 1.11 | 0.508 | 6.6
Cc1nc(NCc2ccco2)c2oc3ccccc3c2n1 | 3.0% | 0.66 | -1.02 | 0.99 | -0.409 | -23.8
Cc1ccccc1NC1c2ccccc2C(=O)N1Cc1ccco1 (configuration not stated) | / | / | / | / | / | 67.3
COc1cccc(Oc2coc3c(CN4CCOCC4)c(O)ccc3c2=O)c1 | 9.0% | 3.89* | 0.0516 | 1.08 | -1.92 | 28.0
Cc1cc(C)nc(N2CCC(C(=O)Nc3nnc(C)s3)CC2)n1 | 8.0% | 1.48 | 0.637 | 0.99 | 0.373 | 6.7
COc1cccc(CC(NC(C)=O)C(=O)NC2CCN(c3nc(C)cc(C)c3C#N)CC2)c1 (configuration not stated) | 5.0% | 1.11 | -0.239 | 1.04 | -0.732 | 18.4
CCCn1c(-c2ccc(OC)cc2)nc2nc3ccccc3nc21 | 12.0% | 2.11* | -0.156 | 1.17 | -0.917 | 21.7
O=c1c2cc(N3CCOCC3)ccc2[nH]c(=S)n1CC1CCCO1 (configuration not stated) | 19.0% | 3.95* | 0.0104 | 1.06 | -1.1 | /
Cc1ccc(-c2cc(C(=O)Nc3cccnc3)c3ccccc3n2)o1 | 8.0% | 2.2* | 0.821 | 1.09 | -1.24 | 3.2
Cc1cc(NC(=O)CCC(=O)N(CCc2ccccc2)C(C(=O)NC2CCCC2)c2ccco2)no1 (configuration not stated) | 3.0% | 1.04 | 1.26 | 1 | 2.43* | /
Cc1nc(-c2c(-c3ccc(O)cc3O)noc2C(F)(F)F)cs1 | 2.0% | 1.04 | -0.189 | 1.03 | -0.178 | /
CCOC(=O)c1c(NC(=O)c2noc3c2CCCC3)sc(C)c1C | 16.0% | 3.26* | -0.0615 | 1.03 | -0.472 | /
Cc1ccccc1C(=O)N1CCC(C(=O)Nc2ccc(S(=O)(=O)N3CCCC3)cc2)CC1 | 2.0% | 1.02 | 0.533 | 1 | 0.0422 | /
CC1CCCN(c2oc(-c3cccc4ccccc34)nc2C#N)C1 (configuration not stated) | 2.0% | 3.8* | 0.389 | 1.05 | -0.267 | /
COC(=O)c1ccc2ccn(CC(=O)NC3CCCCC3)c2c1 | / | / | / | / | / | -12.9
